In all, about 98,000 compounds went through this assay and about 4,900 (5%) were called active. The sample holds actives, similar compounds and a random draw of the others, so the mix is not that of the screen. Rule as the data show it: active = inhibition above about 30%; inactive = the rest.

A short description of the test: growth inhibition of yeast control strain, primary screen, counter-screen for post-Golgi transport modulator project (AID 738). To be noted: efflux-deficient yeast background strain, growth absorbance A615, 16 h; at 10 µM; stronger effect = higher value.
In the case of `COc1ccc(-c2c(C(C)=O)c(C)nc3sc4c(=O)n(-c5ccc(C)cc5)nnc4c23)cc1`, the inhibition is 16.1% (inactive).

For the molecule `CCOC(=O)c1nn(-c2cccc(C)c2)cc1C(=O)c1ccccc1`, the inhibition was 12.9% (inactive).

As for `COc1ccc(Oc2c(Cl)cnn(-c3ccccc3)c2=O)cc1`, the inhibition was -3.86% (inactive).

Regarding `O=C(N/N=C/C=C/c1ccccc1)C1CC1(c1ccccc1)c1ccccc1` (configuration not stated), the inhibition is 64% (active).

As to `O=C(COC(=O)CCC(=O)c1cccs1)NCc1ccco1`, the inhibition was 34.5% (active).

As to `COc1cc(/C=N/O)cc(Br)c1OS(=O)(=O)c1ccc(C)cc1`, the inhibition was 55.4% (active).

Regarding `O=C(COC(=O)c1n[nH]c2ccccc12)NCc1ccccc1`, the inhibition is 4.29% (inactive).

In the case of `O=C(Cc1ccccc1)N/N=C/c1ccc(Cl)cc1Cl`, the inhibition was 24.5% (inactive).

Turning to `CCn1c(=O)cc(OCC(=O)NCCCN2CCN(c3cccc(Cl)c3)CC2)c2ccccc21`, the inhibition was 2.45% (inactive).

Regarding `N#C/C(=C(/O)Cc1cccc2ccccc12)c1nc2ccccc2s1`, the inhibition was 0.29% (inactive).

On to `Nc1c(-c2ccc(F)cc2)cnc2ncnn12`, for which the inhibition is 1.38% (inactive).

For the molecule `Nc1ccc(-c2sc(N)nc2-c2ccccc2)cc1`, the inhibition was 2.78% (inactive).

In the case of `CC(=O)Nc1cc(C(=O)O)ccc1S(=O)(=O)c1ccc(Cl)cc1`, the inhibition was 8.39% (inactive).

As for `O=C(/C=C/c1cccs1)c1cc(Cl)ccc1OC(=O)N1CCOCC1`, the inhibition was 16.3% (inactive).

Turning to `Cc1cccc(OCc2nnc(SCn3nnc4ccccc4c3=O)o2)c1`, the inhibition was 36.4% (active).

`O=Cc1c(N2CCN(c3cccc(Cl)c3)CC2)nc2ccccn2c1=O`: the inhibition is 20% (inactive).

With `Cc1nnc(SCC(=O)N2CCc3ccccc3C2)s1`, the inhibition was 1.25% (inactive).

For `CCOC(=O)CNC(=O)CSc1nnnn1-c1cc(C)ccc1C`, the inhibition was 3.59% (inactive).

Regarding `C=CCCC(=O)Nc1nc(C)c(-c2csc(Nc3ccc(Cl)cc3)n2)s1`, the inhibition was 50.3% (active).

For the molecule `O=C(Nc1ccc2c(c1)OCCO2)c1cnccn1`, the inhibition is 14.2% (inactive).

For the molecule `CCOc1c2ccc(C(=O)NCc3ccc4c(c3)OCO4)cc2nn1C`, the inhibition is 24.1% (inactive).

Consider `CC(C)OC(=O)CN1C(=O)c2ccccc2C1=O`, for which the inhibition is 7.83% (inactive).

Consider `O=C(CN1C(=O)NC2(CCCC2)C1=O)Nc1ccc(F)c(F)c1F`, for which the inhibition was 3.79% (inactive).

`Cc1[nH]nc(-c2ccc(OCc3cnn(-c4ccccc4)c3)cc2O)c1Oc1ccc(Cl)cc1`: the inhibition is 0% (inactive).

On to `Cc1ccc(-n2c(C)cc(/C=C(\C#N)C(=O)NCC3CCCO3)c2C)cc1` (configuration not stated), for which the inhibition is 10.8% (inactive).

Take `COc1ccc2c(c1OC)C(=O)c1ccccc1C2=O`: the inhibition is 1.8% (inactive).

For `CCCCCCOC(=O)NCC(O)c1ccccc1` (configuration not stated), the inhibition is 4.19% (inactive).

`CC(C)C(NS(=O)(=O)c1cccs1)C(=O)Nc1nc(C(C)(C)C)cs1` (configuration not stated): the inhibition was 16.8% (inactive).

Turning to `C=CCNC(=O)c1sc(SC)cc1-c1ccc(Cl)cc1`, the inhibition is 11.2% (inactive).

In the case of `O=C(Nc1ccccc1)c1ccc2nsnc2c1`, the inhibition is 12.1% (inactive).

Turning to `COc1ccc(-c2n[nH]c(C)c2-c2ccc(OC)c(OC)c2)c(O)c1`, the inhibition was 15% (inactive).

On to `CC(C)Cn1c(N)c(C(=O)NCc2cccs2)c2nc3ccccc3nc21`, for which the inhibition was 35.7% (active).

For the molecule `COc1c(C)cccc1C(=O)Nc1cc(Cl)ccc1N1CCOCC1`, the inhibition was 87.2% (active).

Take `CCn1c(O)c2ccc(C(=O)N=NC(=O)c3cccnc3)cc2c1O`: the inhibition is 1.24% (inactive).

With `CCN1CCN(c2ccc([N+](=O)[O-])cc2C(=O)c2ccc(Cl)cc2)CC1`, the inhibition was 26.2% (inactive).

`O=C(c1cc(-c2ccccc2O)on1)N1CCCC1`: the inhibition is 12% (inactive).

Regarding `CC(C)NC(=O)c1ccc(Sc2ccccc2)c([N+](=O)[O-])c1`, the inhibition was -2.82% (inactive).

`Cc1cccc(C)c1-n1c(C)cc(/C=C2\C(=O)NN(c3ccccc3)C2=O)c1C`: the inhibition is 20.6% (inactive).

With `O=C(CCOc1ccccc1)NCc1ccccc1`, the inhibition is 39.4% (active).

Take `COc1ccccc1NC(=O)[C@H](COCc1ccccc1)NC(=O)OC(C)(C)C`: the inhibition was 5.88% (inactive).

Take `CCCOc1ccc2c3c(c(=O)oc2c1OCCC)CCC3`: the inhibition was 36.1% (active).

Regarding `CCC(C)(C)n1nnnc1C(c1cccs1)N1CCN(c2nc3ccccc3s2)CC1` (configuration not stated), the inhibition is 34.9% (active).

In the case of `CCC1(CC)Cc2ccccc2-c2nc3ccccc3c(=O)n21`, the inhibition is 8.32% (inactive).

On to `C=CCn1c(SCCOc2ccc(OC)cc2)nnc1C(NC(=O)c1ccc(OC)cc1)C(C)C` (configuration not stated), for which the inhibition is 10.1% (inactive).

Regarding `Cc1ccc(SCc2cc(=O)[nH]c(N3CCCCC3)n2)cc1`, the inhibition is 7.96% (inactive).

Regarding `O=c1oc2c(CN3CCCCC3)c(O)ccc2c2c1CCCCC2`, the inhibition was -5.61% (inactive).

In the case of `Cc1cc(/C=C2/SC(=O)N(CC(=O)OC(C)C)C2=O)c(C)n1C`, the inhibition was -3.79% (inactive).

Turning to `O=C(c1cc(-c2ccc(O)cc2)on1)N1CCCc2ccccc21`, the inhibition was 23.4% (inactive).

As for `CC(=O)Nc1cccc(/C(C)=N/NC(=O)c2ccccc2Cl)c1`, the inhibition was 5.79% (inactive).

In the case of `NC(=O)C1CCN(C(=O)c2ccc(-c3ccccc3)cc2)CC1`, the inhibition is 6.88% (inactive).

On to `Cc1cc(C(=O)OCC(=O)Nc2ccc(F)c(F)c2)c(C)o1`, for which the inhibition was 8.41% (inactive).

Regarding `O=C(COc1ccccc1)Nc1nonc1NC(=O)COc1ccccc1`, the inhibition is 14.2% (inactive).

With `COc1ccc(CCN(C(=O)COc2ccccc2)c2nc(-c3ccccc3)cs2)cc1OC`, the inhibition is 4.48% (inactive).

For the molecule `Cc1cc(C)c2cc(CN(Cc3nnnn3Cc3ccc(F)cc3)C3CCCC3)c(=O)[nH]c2c1`, the inhibition was 41.1% (active).

For the molecule `COc1ccc(C)cc1S(=O)(=O)NC1CCCCC1`, the inhibition is 2.46% (inactive).

Take `O=C(O)CCC(=O)NCc1ccc(C(=O)O)cc1`: the inhibition is 12.1% (inactive).

For `CNC(=O)c1csc(-c2ccccc2)n1`, the inhibition is -5.25% (inactive).

`CC(=O)c1cccc(NC(=O)C2CCCN2S(=O)(=O)c2cccc3nsnc23)c1` (configuration not stated): the inhibition was 18.2% (inactive).

Turning to `O=c1cc(Cn2nnc(-c3ccc(Cl)cc3)n2)nc2sccn12`, the inhibition is 11.5% (inactive).

With `COc1ccc2c3c(c(=O)oc2c1OCC(=O)C(C)(C)C)CCCC3`, the inhibition is 7.23% (inactive).

For `COCCNC(=O)COc1ccc(C)c(C)c1`, the inhibition is -10.9% (inactive).

In the case of `c1ccc2c(CSCc3nc4ccccc4[nH]3)cccc2c1`, the inhibition is 14.3% (inactive).

Values taken from PubChem BioAssay AID738 (SRMLSC, 2007).
